Source: PubChem BioAssay (NCATS)
Records with an inconclusive call do not appear. Where a call stands in place of a potency, no number is given. Unmarked numbers belong to inactive results. Calls of active or inactive are those of the source. The call rests on the fitted dose curve; in most records, active means well fitted inhibition curve with a large enough effect; inconclusive means small, poorly fitted or top-dose-only effect; inactive means flat fitted curve, though single readings scatter.

Experiments:
PC15 = test: qHTS profiling for inhibitors of Plasmodium falciparum proliferation (AID 504749); further: potency means the concentration at half of the fitted maximal effect; details: P. falciparum in erythrocytes, SYBR Green DNA, 72 h; series mostly up to 28.7 µM
Summary of the method: (§1)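 SYBR Green fluorescence of parasite DNA, read after lysis and overnight dark incubation, measured growth over 72 h in erythrocyte culture at 0.3% parasitemia and 2.5% hematocrit. Data normalised to DMSO and 0.29 uM artemisinin, with plate-drift correction.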

PC26 = test: as above; details: P. falciparum in erythrocytes, SYBR Green DNA, 72 h; series mostly up to 28.7 µM
Summary of the method: as §1

PC49 = test: as above; details: P. falciparum in erythrocytes, SYBR Green DNA, 72 h; series mostly up to 28.7 µM
Summary of the method: as §1

SC27B = test: as above; details: P. falciparum in erythrocytes, SYBR Green DNA, 72 h; series mostly up to 28.7 µM
Summary of the method: as §1

TAB109 = test: as above; details: P. falciparum in erythrocytes, SYBR Green DNA, 72 h; series mostly up to 28.7 µM
Summary of the method: as §1

TAB113 = test: as above; details: P. falciparum in erythrocytes, SYBR Green DNA, 72 h; series mostly up to 28.7 µM
Summary of the method: as §1

TAB165 = test: as above; details: P. falciparum in erythrocytes, SYBR Green DNA, 72 h; series mostly up to 28.7 µM
Summary of the method: as §1

HEK293T = test: qHTS assay to identify novel small-molecules to repurpose for Merkel cell carcinoma treatment (AID 1296009); details: MCC and control cell lines, CellTiter-Glo viability, 72 h; at 44.8 µM (top of the series) unless noted
Summary of the method: (§2)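 Cell viability, measured as CellTiter-Glo luminescence, was normalized between DMSO and no-cell wells. The cells had been exposed to 8- or 11-point compound dilutions for 72 hr at 37 degree celsius.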

MCC-13 = test: as above; details: MCC and control cell lines, CellTiter-Glo viability, 72 h; series mostly up to 46 µM
Summary of the method: as §2

MCC-26 = test: as above; details: MCC and control cell lines, CellTiter-Glo viability, 72 h; series mostly up to 46 µM
Summary of the method: as §2

MKL-1 = test: as above; details: MCC and control cell lines, CellTiter-Glo viability, 72 h; series mostly up to 46 µM
Summary of the method: as §2

MKL-2 = test: as above; details: MCC and control cell lines, CellTiter-Glo viability, 72 h; series mostly up to 46 µM
Summary of the method: as §2

W2 = test: qHTS profiling for inhibitors of Plasmodium falciparum proliferation (AID 504749); further: potency means the concentration at half of the fitted maximal effect; details: P. falciparum in erythrocytes, SYBR Green DNA, 72 h; series mostly up to 28.7 µM
Summary of the method: as §1

KB-3-1 = test: Cytotoxic Profiling of Annotated Libraries Using Quantitative High-Throughput Screening (AID 1296008); details: Five cell lines viability, CellTiter-Glo ATP luminescence, 48-72 h; max response: hits give low values
Summary of the method: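 Cytotoxicity was measured as CellTiter-Glo ATP luminescence, read after 10 min at room temperature. Compound treatment of the cells lasted 48 or 72 hr at 37 degrees Celsius in a qHTS format.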

HACAT = test: qHTS assay to identify novel small-molecules to repurpose for Merkel cell carcinoma treatment (AID 1296009); details: MCC and control cell lines, CellTiter-Glo viability, 72 h; at 44.8 µM (top of the series) unless noted
Summary of the method: as §2

NIH3T3 = test: as above; details: MCC and control cell lines, CellTiter-Glo viability, 72 h; at 44.8 µM (top of the series) unless noted
Summary of the method: as §2
Further: nearly all actives have a fitted effect of over 60% in size.

SMILES | Potency (PC15) | Potency (PC26) | Potency (PC49) | Potency (SC27B) | Potency (TAB109) | Potency (TAB113) | Potency (TAB165) | outcome (HEK293T) | Potency (MCC-13) | Potency (MCC-26) | Potency (MKL-1) | Potency (MKL-2) | Potency (W2) | max response (KB-3-1) [%] | outcome (HACAT) | outcome (NIH3T3)
CCN1CCC[C@H]1CNC(=O)c1c(OC)ccc(Br)c1OC | inactive | inactive | inactive | inactive | inactive | inactive | inactive | inactive | inactive | inactive | inactive | inactive | – | – | – | –
N[C@@H](Cc1cnc[nH]1)C(=O)O | inactive | inactive | inactive | inactive | inactive | inactive | inactive | – | – | – | – | – | inactive | 2.19 | – | –
CC(=O)CC(c1ccc([N+](=O)[O-])cc1)c1c(O)c2ccccc2oc1=O (stereo unspecified) | – | – | – | – | – | – | – | – | inactive | inactive | inactive | inactive | – | – | inactive | –
O=C(O)c1cc2cc(Cc3cccnc3)ccc2o1 | inactive | inactive | inactive | inactive | inactive | inactive | inactive | – | – | – | – | – | inactive | 4.6 | – | –
CC1(C)CCC(NC(=O)[C@@H](N)CCC(=O)O)CC1 | inactive | – | inactive | inactive | inactive | inactive | inactive | – | – | – | – | – | inactive | 5 | – | –
Cc1cccn2c(=O)c(-c3nnn[nH]3)cnc12 | inactive | inactive | inactive | inactive | inactive | inactive | inactive | inactive [at 17.4 µM] | inactive | inactive | inactive | inactive | inactive | – | – | –
CO/N=C1\CN(c2nc3c(cc2F)c(=O)c(C(=O)O)cn3C2CC2)CC1CN (stereo unspecified) | – | – | inactive | – | 5.01 µM (active) | – | – | – | inactive | inactive | inactive | inactive | 5.36 µM (active) | – | inactive | –
Cc1c(F)c(N2CCNC(C)C2)cc2c1c(=O)c(C(=O)O)cn2C1CC1 (stereo unspecified) | inactive | inactive | inactive | inactive | inactive | inactive | inactive | inactive | inactive | inactive | inactive | inactive | inactive | – | – | –
CC(=O)Oc1ccc(C(=C2CCCCC2)c2ccc(OC(C)=O)cc2)cc1 | inactive | inactive | inactive | inactive | inactive | inactive | inactive | – | inactive | – | inactive | inactive | inactive | – | inactive | –
N[C@H](CO)C(=O)O | inactive | inactive | inactive | inactive | inactive | inactive | inactive | – | – | – | – | – | inactive | -2.03 | – | –
CCCn1c(=O)[nH]c(=O)c2[nH]cnc21 | inactive | inactive | inactive | inactive | inactive | inactive | inactive | – | – | – | – | – | inactive | – | – | –
CCN1CCN(c2cc3c(cc2F)c(=O)c(C(=O)O)cn3C2CC2)CC1 | inactive | inactive | inactive | inactive | inactive | inactive | inactive | – | – | – | – | – | – | – | – | –
COC(=O)[C@H]1[C@H]2C[C@H]3c4[nH]c5ccccc5c4CCN3C[C@H]2CC[C@@H]1O | – | inactive | – | – | – | – | – | – | – | – | – | – | inactive | – | – | –
O=C(O)CCCCC(=O)O | inactive | inactive | inactive | inactive | inactive | inactive | inactive | – | – | – | – | – | inactive | – | – | –
Cc1c(C(N)=O)cc([N+](=O)[O-])cc1[N+](=O)[O-] | inactive | inactive | inactive | inactive | inactive | inactive | inactive | – | – | – | – | – | – | – | – | –
CNCCC(Oc1ccccc1C)c1ccccc1 (stereo unspecified) | – | – | – | inactive | inactive | inactive | – | – | – | – | – | – | 3.79 µM (active) | – | – | –
CC(C)(Oc1ccc(Cl)cc1)C(=O)O | inactive | inactive | inactive | inactive | inactive | inactive | inactive | – | inactive | – | inactive | inactive | inactive | – | – | –
NC(=O)CC[C@@H]1NC(=O)[C@H](Cc2ccccc2)NC(=O)[C@H](Cc2ccc(O)cc2)NC(=O)CCSSC[C@@H](C(=O)N2CCC[C@H]2C(=O)N[C@@H](CCCN=C(N)N)C(=O)NCC(N)=O)NC(=O)[C@H](CC(N)=O)NC1=O | – | – | – | – | – | – | – | – | inactive | inactive | inactive | inactive | – | – | – | inactive
CCOC(=O)n1ccn(C)c1=S | inactive | inactive | inactive | inactive | inactive | inactive | inactive | – | inactive | – | inactive | inactive | inactive | – | – | inactive
CCCCc1nc(Cl)c(CO)n1Cc1ccc(-c2ccccc2-c2nn[nH]n2)cc1 | inactive | – | inactive | – | – | – | 8.91 µM (active) | – | – | – | – | – | 10.7 µM (active) | – | – | –
